Laboratory results published in PubChem BioAssay (NCATS).
Records with an inconclusive call do not appear. Activity calls are given as the source filed them. Calls come from the whole dose curve; as a rule, active = well fitted curve in the direction sought with a large enough effect; inconclusive = small, poorly fitted or top-dose-only effect, or another doubt; inactive = no such curve, though single readings can be large; an effect the other way counts as inactive or inconclusive.

test system: not listed separately; test: High Content Imaging Cell-Based qHTS for Inhibitors of the mTORC1 Signaling Pathway in MEF Cells (AID 2667); settings: series mostly up to 38.3 µM; activity change, negative = inhibition: at the top concentration;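 note: Tsc2-/- p53-/- MEFs stably re-expressing wild-type Tsc2 exposed 24 h; plate controls were DMSO wells for no effect and rapamycin control wells for full effect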
In short: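 MEF (Tsc2-/-, p53-/-, WT Tsc2 re-expressed); cpd 24 h, 37 °C; PFA fix; Alexa-488 anti-p-rpS6 Ser235/236, PI, Hoechst; IN Cell imaging; Hoechst/Alexa-488 intensity ratio; % active cells, thresholds set from rapamycin and DMSO wells.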

| Compound | activity change, negative = inhibition |
| --- | --- |
| CC(C(=O)O)c1ccc(CC2CCCC2=O)cc1 (centres undefined) | -100% (inactive) |
| OC(CCN1CCCCC1)(c1ccccc1)C1CCCCC1 (centres undefined) | -100% (inactive) |
| c1ccc2c(c1)CCCC2C1=NCCN1 (centres undefined) | -100% (inactive) |
| OCCN1CCN(CC/C=C2/c3ccccc3Sc3ccc(C(F)(F)F)cc32)CC1 | -100% (inactive) |
| Nc1c2c(nc3ccccc13)CCCC2O (centres undefined) | -100% (inactive) |
| NC(N)=N/N=C/c1c(Cl)cccc1Cl | -100% (inactive) |
| CCNC(=O)N1CCN(CCCC(c2ccc(F)cc2)c2ccc(F)cc2)CC1 | -100% (inactive) |
| CCN(CC)CC(=O)Nc1c(C)cccc1C | -100% (inactive) |
| COc1ccc([C@@H]2Sc3ccccc3N(CCN(C)C)C(=O)[C@@H]2OC(C)=O)cc1 | -100% (inactive) |
| Cc1cc(C)c(/C=C2\C(=O)Nc3ccccc32)[nH]1 | -100% (inactive) |
| C(=C\c1ccccc1)/CN1CCN(C(c2ccccc2)c2ccccc2)CC1 | -100% (inactive) |
| C[C@]12CCC(=O)C=C1CC[C@@H]1[C@@H]2CC[C@@]2(C)[C@H]1CC[C@]2(O)C(=O)CO | -100% (inactive) |
| Cc1nc2c([nH]1)c(=O)n(C)c(=O)n2Cc1ccco1 | -100% (inactive) |
| CN(C)CCN(Cc1cccs1)c1ccccn1 | -100% (inactive) |
| COCCc1ccc(OCC(O)CNC(C)C)cc1 (centres undefined) | -100% (inactive) |

test system: not listed separately; test: Cytometry Cell-Based qHTS for Inhibitors of the mTORC1 Signaling Pathway in MEF cells (AID 2668); settings: mTORC1 pathway readout; series mostly up to 38.3 µM; activity change, negative = inhibition: at the top concentration;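 note: Tsc2-/- p53-/- mouse embryonic fibroblasts stably re-expressing wild-type Tsc2; percent cells positive for phospho-rpS6 Ser235/236 relative to propidium iodide stain; plate controls were DMSO wells for no effect and 7.5 nM rapamycin control wells for full effect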
In short: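 WT MEFs (Tsc2-/-, p53-/- stably re-expressing WT Tsc2) in DMEM + 10% FBS received compounds 24 hrs after plating, for 24 hrs at 37 degree Celsius. Fixed cells stained with Alexa-488 anti-phospho-rpS6 Ser235/236 and propidium iodide; laser-scanning cytometry read-out.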

| Compound | activity change, negative = inhibition |
| --- | --- |
| CCCCNC(=O)NS(=O)(=O)c1ccc(C)cc1 | 12.2% (inactive) |
| NC(Cc1ccc(Cl)cc1)C(=O)O (centres undefined) | 7.92% (inactive) |
| Fc1ccc(C(c2ccc(F)cc2)N2CCN(C/C=C/c3ccccc3)CC2)cc1 | -24.5% (inactive) |
| Cc1scc2c1N(C(=O)CN1CCN(C)CC1)c1ccccc1NC2=O | 4.64% (inactive) |
| COc1cc(Cc2cnc(N)nc2N)cc(OC)c1OC | -1.78% (inactive) |
| CO[C@@]1(NC(=O)CSCC#N)C(=O)N2C(C(=O)O)=C(CSc3nnnn3C)CS[C@@H]21 | -1.57% (inactive) |
| CC(=O)OCC1=C(C(=O)O)N2C(=O)[C@@H](NC(=O)Cc3cccs3)[C@H]2SC1 | -13.5% (inactive) |
| CCn1ccnc1CC1COc2ccccc2O1 (centres undefined) | 9.29% (inactive) |
| CN(C)CC[C@@H](c1ccc(Br)cc1)c1ccccn1 | 2.11% (inactive) |
| Cc1ccc(S(=O)(=O)NC(=O)NN2CCCCCC2)cc1 | -2.27% (inactive) |
| CNCCC(Oc1ccccc1OC)c1ccccc1 (centres undefined) | 5.73% (inactive) |
| CC(C(=O)O)c1ccc(CC2CCCC2=O)cc1 (centres undefined) | -10.4% (inactive) |
| c1ccc2c(c1)CCCC2C1=NCCN1 (centres undefined) | 8.91% (inactive) |
| Nc1c2c(nc3ccccc13)CCCC2O (centres undefined) | 2.99% (inactive) |
| CCN(CC)CC(=O)Nc1c(C)cccc1C | -1.4% (inactive) |
| C(=C\c1ccccc1)/CN1CCN(C(c2ccccc2)c2ccccc2)CC1 | -3.92% (inactive) |
| C[C@]12CCC(=O)C=C1CC[C@@H]1[C@@H]2CC[C@@]2(C)[C@H]1CC[C@]2(O)C(=O)CO | 9.16% (inactive) |
| Cc1nc2c([nH]1)c(=O)n(C)c(=O)n2Cc1ccco1 | -14.9% (inactive) |
| CN(C)CCN(Cc1cccs1)c1ccccn1 | 4.43% (inactive) |

test system: not listed separately; test: Validation screen for small molecules that induce DNA re-replication in MCF 10A normal breast cells (AID 463097); settings: MCF 10A cells, DNA re-replication phenotype imaging; series mostly up to 46.1 µM; re-replication induction: at the top concentration; note: nearly all actives have a fitted effect of over 60% in size; note: potency is the fitted concentration of half-maximal effect; for re-replication induction: 0% is about no effect
In short: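 Readout: Hoechst nuclear fluorescence intensity, 405 ex / 500-530 em, by scanning plate imager; re-replication scored as increase in nuclei with elevated DNA content. Cells exposed to compound 48 hr, 37 C, 5% CO2 beforehand.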

| Compound | re-replication induction | Potency |
| --- | --- | --- |
| CCCCNC(=O)NS(=O)(=O)c1ccc(C)cc1 | -1.03% (inactive) | – |
| COCCOC(=O)C1=C(C)NC(C)=C(C(=O)OC(C)C)C1c1cccc([N+](=O)[O-])c1 (centres undefined) | -0.883% (inactive) | – |
| Fc1ccc(C(c2ccc(F)cc2)N2CCN(C/C=C/c3ccccc3)CC2)cc1 | – | 12.6 µM (active) |
| Cc1scc2c1N(C(=O)CN1CCN(C)CC1)c1ccccc1NC2=O | 9.85% (inactive) | – |
| COc1cc(Cc2cnc(N)nc2N)cc(OC)c1OC | 3.53% (inactive) | – |
| CC(=O)OCC1=C(C(=O)O)N2C(=O)[C@@H](NC(=O)Cc3cccs3)[C@H]2SC1 | -3.43% (inactive) | – |
| CCn1ccnc1CC1COc2ccccc2O1 (centres undefined) | 15.1% (inactive) | – |
| Cc1nnc(SCC2=C(C(=O)O)N3C(=O)[C@@H](NC(=O)Cn4cnnn4)[C@H]3SC2)s1 | -3.8% (inactive) | – |
| CN(C)CC[C@@H](c1ccc(Br)cc1)c1ccccn1 | -8.59% (inactive) | – |
| CCOC(=O)C1=C(C)NC(C)=C(C(=O)OC)C1c1cccc(Cl)c1Cl (centres undefined) | – | 11.2 µM (active) |
| Cc1ccc(S(=O)(=O)NC(=O)NN2CCCCCC2)cc1 | -2.34% (inactive) | – |
| CNCCC(Oc1ccccc1OC)c1ccccc1 (centres undefined) | 6.43% (inactive) | – |
| CC(C(=O)O)c1ccc(CC2CCCC2=O)cc1 (centres undefined) | -0.558% (inactive) | – |
| OC(CCN1CCCCC1)(c1ccccc1)C1CCCCC1 (centres undefined) | 6.48% (inactive) | – |
| c1ccc2c(c1)CCCC2C1=NCCN1 (centres undefined) | -0.443% (inactive) | – |
| OCCN1CCN(CC/C=C2/c3ccccc3Sc3ccc(C(F)(F)F)cc32)CC1 | – | 12.6 µM (active) |
| CCNC(=O)N1CCN(CCCC(c2ccc(F)cc2)c2ccc(F)cc2)CC1 | 28.2% (inactive) | – |
| CCN(CC)CC(=O)Nc1c(C)cccc1C | -0.716% (inactive) | – |
| COc1ccc([C@@H]2Sc3ccccc3N(CCN(C)C)C(=O)[C@@H]2OC(C)=O)cc1 | 2.01% (inactive) | – |
| C[C@]12CCC(=O)C=C1CC[C@@H]1[C@@H]2CC[C@@]2(C)[C@H]1CC[C@]2(O)C(=O)CO | -1.21% (inactive) | – |

target: Ubiquitin carboxyl-terminal hydrolase 2 (Homo sapiens) (UniProt O75604); test: qHTS Validation Assay for Inhibitors of Ubiquitin-specific Protease USP2a Using CHOP2 as the Reporter (AID 463106); settings: USP2a cleavage of CHOP2 reporter, enzymatic; series mostly up to 38.3 µM; activity, negative = inhibition: at the top concentration;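 note: plate controls were DMSO for no effect and full inhibition by NEM for full effect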
In short: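 USP2 core (10nM final) was preincubated with compound for 30min at RT in 20mM Tris-HCl pH 8.0, 2mM CaCl2, 2mM beta-mercaptoethanol, 0.05% CHAPS. Ub-CHOP2 and reporter substrate (25nM each) were added, and fluorescence (Ex 485/Em 531nm) was read after 60min.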

Chain of Ubiquitin carboxyl-terminal hydrolase 2 (Homo sapiens) (O75604 whole entry, looked up): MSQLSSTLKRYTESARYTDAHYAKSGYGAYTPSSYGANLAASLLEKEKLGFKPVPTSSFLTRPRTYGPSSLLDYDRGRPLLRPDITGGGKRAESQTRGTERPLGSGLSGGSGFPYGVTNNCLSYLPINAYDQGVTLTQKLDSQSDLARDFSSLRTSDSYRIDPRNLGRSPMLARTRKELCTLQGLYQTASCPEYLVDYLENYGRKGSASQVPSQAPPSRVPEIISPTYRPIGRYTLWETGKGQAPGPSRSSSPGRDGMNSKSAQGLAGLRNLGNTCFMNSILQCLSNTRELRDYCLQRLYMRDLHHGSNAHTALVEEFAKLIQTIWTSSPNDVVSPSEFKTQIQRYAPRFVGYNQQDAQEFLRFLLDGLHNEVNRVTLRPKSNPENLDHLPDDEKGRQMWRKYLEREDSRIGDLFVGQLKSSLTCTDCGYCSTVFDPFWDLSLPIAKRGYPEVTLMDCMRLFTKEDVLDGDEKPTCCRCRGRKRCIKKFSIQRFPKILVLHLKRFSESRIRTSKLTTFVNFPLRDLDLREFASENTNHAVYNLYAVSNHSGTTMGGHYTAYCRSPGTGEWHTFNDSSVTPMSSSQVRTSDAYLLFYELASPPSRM

| Compound | activity, negative = inhibition |
| --- | --- |
| CCCCNC(=O)NS(=O)(=O)c1ccc(C)cc1 | -0.407% (inactive) |
| CN(C(=O)CCCOc1ccc2[nH]c(=O)ccc2c1)C1CCCCC1 | -0.0777% (inactive) |
| O=C1NCN(c2ccccc2)C12CCN(CCCC(c1ccc(F)cc1)c1ccc(F)cc1)CC2 | -7.65% (inactive) |
| NC(Cc1ccc(Cl)cc1)C(=O)O (centres undefined) | 0.374% (inactive) |
| COCCOC(=O)C1=C(C)NC(C)=C(C(=O)OC(C)C)C1c1cccc([N+](=O)[O-])c1 (centres undefined) | 0.321% (inactive) |
| CCN(Cc1ccncc1)C(=O)C(CO)c1ccccc1 (centres undefined) | 0.641% (inactive) |
| Fc1ccc(C(c2ccc(F)cc2)N2CCN(C/C=C/c3ccccc3)CC2)cc1 | 0.775% (inactive) |
| Cc1scc2c1N(C(=O)CN1CCN(C)CC1)c1ccccc1NC2=O | -0.551% (inactive) |
| CC(=O)Oc1cc(C(C)C)c(OCCN(C)C)cc1C | 1.72% (inactive) |
| CO[C@@]1(NC(=O)CSCC#N)C(=O)N2C(C(=O)O)=C(CSc3nnnn3C)CS[C@@H]21 | 2.74% (inactive) |
| CC(=O)OCC1=C(C(=O)O)N2C(=O)[C@@H](NC(=O)Cc3cccs3)[C@H]2SC1 | -1.62% (inactive) |
| CCn1ccnc1CC1COc2ccccc2O1 (centres undefined) | 1.76% (inactive) |
| CN(C)C(=O)Oc1ccc[n+](C)c1 | 0.797% (inactive) |
| CN(C)CC[C@@H](c1ccc(Br)cc1)c1ccccn1 | -1.01% (inactive) |
| Cc1ccc(S(=O)(=O)NC(=O)NN2CCCCCC2)cc1 | -0.373% (inactive) |
| CC(C(=O)O)c1ccc(CC2CCCC2=O)cc1 (centres undefined) | 0.377% (inactive) |
| OC(CCN1CCCCC1)(c1ccccc1)C1CCCCC1 (centres undefined) | 1.29% (inactive) |
| OCCN1CCN(CC/C=C2/c3ccccc3Sc3ccc(C(F)(F)F)cc32)CC1 | -13.8% (inactive) |
| Nc1c2c(nc3ccccc13)CCCC2O (centres undefined) | -0.866% (inactive) |
| NC(N)=N/N=C/c1c(Cl)cccc1Cl | 1.11% (inactive) |
| CCNC(=O)N1CCN(CCCC(c2ccc(F)cc2)c2ccc(F)cc2)CC1 | -4.28% (inactive) |
| CCN(CC)CC(=O)Nc1c(C)cccc1C | 2.37% (inactive) |
| COc1ccc([C@@H]2Sc3ccccc3N(CCN(C)C)C(=O)[C@@H]2OC(C)=O)cc1 | -11.4% (inactive) |
| C[C@]12CCC(=O)C=C1CC[C@@H]1[C@@H]2CC[C@@]2(C)[C@H]1CC[C@]2(O)C(=O)CO | -2.21% (inactive) |
| COCCc1ccc(OCC(O)CNC(C)C)cc1 (centres undefined) | -0.025% (inactive) |
